From PubChem BioAssay
CHX counter = Cycloheximide Counterscreen for Small Molecule Inhibitors of Shiga Toxin; cell reporter, cycloheximide protein synthesis inhibition counterscreen; max response, %; 300,000 tested, 12% active; in the data active means max response mostly above about 13%, no sharp cut-off; inactive means mostly below about 14%; further: read at 38.3 µM for the half of the compounds with a filed dose; 0% is about no effect
Shiga inhibitor = A qHTS for Small Molecule Inhibitors of Shiga Toxin; Vero cells, Shiga toxin protein synthesis inhibition reporter; inhibition, % at 38.7 µM; 290,000 tested, 9.2% active; AID 2315, 2010; in the data active means inhibition mostly above about 28%, no sharp cut-off; inactive means mostly below about 43%; further: 0% is about no effect
Sm TGR inh = qHTS Assay for the Inhibitors of Schistosoma Mansoni Peroxiredoxins; Schistosoma mansoni thioredoxin glutathione reductase (TGR), Q962Y6; purified TGR, DTNB reduction, TNB absorbance 405 nm; Potency, µM (series often up to 114 µM), inactives show at the top dose activity change, negative = inhibition, most hits filed as inhibitors; 360,000 tested, 3% active; AID 485364, 2010; further: potency means the concentration at half of the fitted maximal effect; on the % scale 0 is the no-effect control and ±100 the full control effect; nearly all actives have a fitted effect of over 60% in size
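First, TGR (20 nM dispensed) and NADPH were mixed with compound. Second, a 15 min room-temperature incubation followed. Third, further NADPH and then DTNB were added to start the reaction. Finally, TNB absorbance was monitored kinetically.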
Tb PYK inh = qHTS of Trypanosoma Brucei Inhibitors; Potency, µM (doses to about 76.8 µM), for the others: top-dose activity, negative = inhibition, actives largely listed as inhibitors; TbPYK enzyme, Kinase-Glo Plus ATP luminescence, 45 min; 410,000 tested, 0.12% active; further: potency means the concentration at half of the fitted maximal effect; on the % scale 0 is the no-effect control and ±100 the full control effect; nearly all actives have a fitted effect of over 50% in size
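Assay buffer: 50 mM TEA pH 7.2, 100 mM KCl, 10 mM MgCl2, 0.05% BSA, 0.01% Tween-20. Pyruvate kinase from T. brucei plus substrate met compound, then ADP (130 uM final). Luminescence was read post 45 min RT.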
LmPK inh = qHTS Assay for Inhibitors of Leishmania Mexicana Pyruvate Kinase (LmPK). Potency, µM (series often up to 57.5 µM), for the others: at the top dose activity change, negative = inhibition, actives largely listed as inhibitors. purified LmPK, Kinase-Glo ATP luminescence, 1 h. 290,000 tested, 0.37% active. Q27686; further: potency means the concentration at half of the fitted maximal effect; on the % scale 0 is the no-effect control and ±100 the full control effect
Target sequence (Q27686 whole entry, looked up): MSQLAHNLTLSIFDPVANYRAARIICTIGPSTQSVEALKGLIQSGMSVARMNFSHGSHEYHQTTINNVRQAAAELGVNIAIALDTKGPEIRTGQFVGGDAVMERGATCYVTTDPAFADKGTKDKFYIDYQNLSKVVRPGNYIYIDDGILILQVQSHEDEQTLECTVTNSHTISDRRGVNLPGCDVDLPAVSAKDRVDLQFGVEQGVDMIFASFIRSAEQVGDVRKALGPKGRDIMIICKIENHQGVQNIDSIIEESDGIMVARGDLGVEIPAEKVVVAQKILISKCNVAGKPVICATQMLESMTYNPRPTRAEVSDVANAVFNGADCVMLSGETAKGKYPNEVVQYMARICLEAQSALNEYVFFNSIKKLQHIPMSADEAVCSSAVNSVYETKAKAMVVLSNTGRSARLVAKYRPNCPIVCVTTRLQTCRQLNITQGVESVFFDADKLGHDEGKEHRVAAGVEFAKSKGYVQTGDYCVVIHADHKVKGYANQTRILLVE
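Screened at intermediate enzyme activity to detect both inhibitors and activators: LmPK at 0.1 nM, with a 0.5 nM enzyme column as activation reference. PEP 0.5 mM, ADP 0.1 mM; ATP detected by luminescence after 1 h.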
Giardia FBPA inh = qHTS Assay for Inhibitors of Fructose-1,6-bisphosphate Aldolase from Giardia Lamblia; purified Giardia FBPA; Potency, µM (series often up to 59.6 µM), without a hit: at the top dose activity, negative = inhibition, actives largely listed as inhibitors; 290,000 tested, 0.71% active; AID 2451, 2010; further: potency means the concentration at half of the fitted maximal effect; on the % scale 0 is the no-effect control and ±100 the full control effect; nearly all actives have a fitted effect of over 55% in size
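40 nM FBPA preincubated 10 min at RT with compound (up to 57.5 uM final), then substrate plus GAPDH/TPI/NAD/arsenate coupling and diaphorase/resazurin added. Fluorescence read after 20 min at RT, 525/598 nm.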
Starred values were filed as active, the others as inactive; ? = inconclusive; nt = not tested or not shown. Many of the other results were omitted from the sample, so hits are more common in it than they were. Unless noted, the call rests on the fitted dose curve; in most records, active means well fitted curve in the direction sought with a large enough effect; inconclusive means small, poorly fitted or top-dose-only effect, or another doubt; inactive means no such curve, though single readings can be large; an effect the other way counts as inactive or inconclusive.

SMILES	CHX counter	Shiga inhibitor	Sm TGR inh	Tb PYK inh	LmPK inh	Giardia FBPA inh
COc1ccc(CCC(=O)Nc2cnc3ccccc3c2)cc1	32*	79*	2%	-4%	-3%	9%
COC(=O)c1ccc(OCC(=O)NCCC2=CCCCC2)c(OC)c1	nt	nt	nt	3%	nt	nt
O=C1C2C3C=CC(O3)C2C(=O)N1CC(O)c1ccccc1 (stereo not drawn)	-1	23	11µM*	-3%	3%	3%
Cc1cccc(NC(=O)NCCOCCn2c(=O)oc3ccccc32)c1C	nt	nt	-3%	0%	nt	nt
COc1ccc(OC)c(-c2noc(N3CCN(c4cccc(C(F)(F)F)c4)CC3)n2)c1	nt	nt	6%	2%	nt	nt
Nc1ccc(-c2nc3cc(N)ccc3s2)cc1	38*	67*	1%	-7%	?	-14%
Cc1ccc(NC(=O)CN2CCCCCC2)cc1Br	19*	73	13%	-1%	-9%	?
CCOC(=O)c1[nH]c2c(c1Cc1ccccc1)C(=O)CC(c1ccc(OC)cc1)C2 (stereo not drawn)	nt	nt	4%	-3%	nt	nt
Cc1ccc(-c2cnn3c(N4CCOCC4)cc(C)nc23)cc1	68*	108*	-1%	-1%	-3%	13%
O=C(Nc1ccccc1N1CCOCC1)c1cc2c(s1)CCCCC2	40*	53*	6%	-5%	-4%	-3%
COc1ccc2ccccc2c1/C=N/NC(=O)c1cccc(Br)c1	5	13	3%	-3%	4%	1%
COc1cccc(C(=O)NNC(=O)Cc2cccs2)c1	-3	-10	14%	-3%	0%	5%
COc1ccccc1N1C(=O)C2ON(c3ccccc3)C(c3ccc(N(C)C)cc3)C2C1=O (stereo not drawn)	-8	-11	5µM*	nt	4%	0%
CCOc1cc(/C=N/NC(=O)C2CCCC2)ccc1OC(C)C	-4	-23	8%	1%	-11%	nt
CCOC(=O)CNC(=O)C(Cc1ccccc1)NC(=O)OCc1ccccc1 (stereo not drawn)	-2	-6	-12%	0%	14µM*	3%
CCS(=O)(=O)N1Cc2ccccc2CC1C(=O)Nc1nc2ccccc2[nH]1 (stereo not drawn)	34*	194*	-7%	6%	-5%	-12%
COc1ccccc1CNC(=O)C1CCCN(S(=O)(=O)c2ccc3c(c2)CCCN3C(C)=O)C1 (stereo not drawn)	nt	nt	4%	-6%	nt	nt
O=Cc1cc(N=Nc2cccc(C(=O)O)c2)ccc1O	39*	76*	-21%	-16%	-4%	?
Fc1ccc(Nc2cccc3nccnc23)cc1	22*	47*	-3%	-3%	0%	-11%
Cc1ccc2c(c1)C(C)(C)[C@]1(C)NC(=O)CCN21	5	29	7%	-6%	2%	-14%
Cc1nn(-c2ccc(N3CCCC3)nn2)c(C)c1CCC(=O)NCc1ccccc1F	nt	nt	?	3%	nt	nt
O=C(CCSc1nnnn1-c1ccccc1)N1CCOCC1	15	36*	-2%	-3%	-9%	3%
CCCn1c(NCc2ccc3c(c2)OCO3)nc2ccccc21	20*	34	89µM*	2%	-4%	5%
Cc1cc2c(cc1S(=O)(=O)N(C)Cc1ccccc1)OCC(=O)N2	-3	6	19%	-13%	-2%	-6%
Cc1ccccc1C1=NC(C(F)(F)F)(C(F)(F)F)c2c(n(C)c(=O)n(C)c2=O)N1	61*	109*	3%	-9%	1%	3%
SMILES	CHX counter	Shiga inhibitor	Sm TGR inh	Tb PYK inh	LmPK inh	Giardia FBPA inh
COc1ccccc1CNc1nc(-c2ccc3c(c2)OCO3)nc2ccccc12	nt	nt	nt	nt	nt	-6%
CCCCC(=O)Nc1cc(C)c(O)c(-c2nc3ncccc3o2)c1	nt	nt	0%	1%	nt	nt
COC(=O)c1cc(Nc2cc(C)c3ccc(O)cc3n2)cc(C(=O)OC)c1	1	-15	0%	0%	3%	1%
Cc1cc(/C=C(\C#N)C(=O)N2CCOCC2)c(C)n1C1CCCC1	26*	26	-14%	-4%	-6%	-5%
Cc1ccc2c(CN3CCCCC3CCO)cc(=O)oc2c1 (stereo not drawn)	12	-2	25µM*	-9%	2%	-19%
O=[N+]([O-])c1c(Cl)cccc1-c1c[nH]cc1Cl	nt	nt	nt	0%	nt	nt
